Among the data in publication PMC5700166 are binding signal values, retold here.

Positions count from the first letter of the chain named.

Common to all, as to test: protein-binding microarray (PBM); PBM: ~300 nM protein, 6 mM HEPES pH 7.8, 80 mM KCl, 0.5 mM EDTA, 0.5 mM EGTA, 6% glycerol, 35 ng/ul poly-dIdC, 1% milk, 1 h, room temperature; Ap Aiptasia and Nv Nematostella (sea anemones) / Co Capsaspora / Aq Amphimedon (sponge) / Dm Drosophila / Hu human; RHD is the Rel homology domain; high values mean tight binding
Holding throughout (settings): dsDNA, one strand shown

One assay deals with T1, GST-Ap-NF-kB RHD (Exaiptasia pallida (Aiptasia), UniProt A0A913YAJ5 2-422).
T1 sequence: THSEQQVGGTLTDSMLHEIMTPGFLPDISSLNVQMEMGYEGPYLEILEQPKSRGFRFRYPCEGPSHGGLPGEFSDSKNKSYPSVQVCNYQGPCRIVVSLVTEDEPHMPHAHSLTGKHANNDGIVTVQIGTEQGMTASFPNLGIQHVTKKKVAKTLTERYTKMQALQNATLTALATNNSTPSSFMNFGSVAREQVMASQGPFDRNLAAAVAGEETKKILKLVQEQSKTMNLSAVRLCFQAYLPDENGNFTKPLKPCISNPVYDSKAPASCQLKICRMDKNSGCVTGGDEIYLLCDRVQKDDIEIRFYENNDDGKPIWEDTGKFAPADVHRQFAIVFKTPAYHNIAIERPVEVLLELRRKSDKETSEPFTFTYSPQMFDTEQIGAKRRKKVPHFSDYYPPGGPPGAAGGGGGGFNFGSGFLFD

In assay [1] the target is T2, GST-Nv-NF-kB (Cys allele) (Nematostella vectensis, UniProt E5G601 2-411).
T2 sequence: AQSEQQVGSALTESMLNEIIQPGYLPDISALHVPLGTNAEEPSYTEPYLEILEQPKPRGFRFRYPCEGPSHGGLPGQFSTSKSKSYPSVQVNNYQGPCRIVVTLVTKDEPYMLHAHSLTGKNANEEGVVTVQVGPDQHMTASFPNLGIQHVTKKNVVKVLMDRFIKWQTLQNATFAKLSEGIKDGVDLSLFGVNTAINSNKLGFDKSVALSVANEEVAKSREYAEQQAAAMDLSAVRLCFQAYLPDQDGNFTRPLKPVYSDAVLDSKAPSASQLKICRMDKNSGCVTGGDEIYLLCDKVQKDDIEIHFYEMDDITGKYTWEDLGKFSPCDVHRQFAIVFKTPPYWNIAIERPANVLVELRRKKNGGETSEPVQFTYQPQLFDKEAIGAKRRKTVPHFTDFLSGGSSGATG

Assay [2] has as its target T3, GST-Nv-NF-kB (Ser allele) (Nematostella vectensis, UniProt A7UNT2 2-411).
T3 sequence: T2 sequence with Q21R, C66S, S207N, E215Q, V217A, E225K, A268E, D399E

Another assay addresses T4, GST-Co-NF-kB (Capsaspora owczarzaki, UniProt F1ARL5 200-546).
T4 sequence: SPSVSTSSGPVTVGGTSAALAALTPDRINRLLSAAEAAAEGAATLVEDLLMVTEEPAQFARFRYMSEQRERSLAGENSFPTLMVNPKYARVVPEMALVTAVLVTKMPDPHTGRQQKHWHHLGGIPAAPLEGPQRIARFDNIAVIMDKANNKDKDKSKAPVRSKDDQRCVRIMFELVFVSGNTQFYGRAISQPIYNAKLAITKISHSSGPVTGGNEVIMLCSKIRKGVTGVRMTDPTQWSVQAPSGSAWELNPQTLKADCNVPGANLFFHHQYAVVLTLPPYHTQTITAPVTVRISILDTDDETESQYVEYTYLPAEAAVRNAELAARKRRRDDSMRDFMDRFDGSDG

For a further assay, the target named is T5, GST-Dm-Relish (Drosophila melanogaster, UniProt Q94527 99-473).
T5 sequence: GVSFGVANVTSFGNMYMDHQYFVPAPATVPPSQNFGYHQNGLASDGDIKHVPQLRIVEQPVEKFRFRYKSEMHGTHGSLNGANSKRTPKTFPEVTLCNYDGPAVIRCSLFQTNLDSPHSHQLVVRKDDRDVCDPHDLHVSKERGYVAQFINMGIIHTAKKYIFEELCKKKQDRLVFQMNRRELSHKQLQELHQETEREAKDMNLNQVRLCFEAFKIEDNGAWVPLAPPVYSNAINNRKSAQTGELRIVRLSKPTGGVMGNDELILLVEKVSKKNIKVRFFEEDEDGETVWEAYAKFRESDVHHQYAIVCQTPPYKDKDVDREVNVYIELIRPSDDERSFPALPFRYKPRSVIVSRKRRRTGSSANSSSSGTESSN

In another assay the target is T6, GST-Aq-NF-kB (Amphimedon queenslandica, UniProt A9Y5G7 2-389).
T6 sequence: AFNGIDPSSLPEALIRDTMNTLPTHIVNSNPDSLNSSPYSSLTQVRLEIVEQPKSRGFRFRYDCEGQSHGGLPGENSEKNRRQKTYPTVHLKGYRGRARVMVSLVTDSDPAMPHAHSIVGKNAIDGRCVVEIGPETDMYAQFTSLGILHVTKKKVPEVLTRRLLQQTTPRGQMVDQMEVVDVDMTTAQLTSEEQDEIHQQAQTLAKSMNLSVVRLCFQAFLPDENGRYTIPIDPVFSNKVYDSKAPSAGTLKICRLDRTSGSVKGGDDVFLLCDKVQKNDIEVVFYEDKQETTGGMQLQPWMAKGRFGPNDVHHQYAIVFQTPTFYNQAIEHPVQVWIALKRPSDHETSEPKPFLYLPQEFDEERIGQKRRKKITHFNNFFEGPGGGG

In a further assay the target is GST-Hu-p50 (Homo sapiens, UniProt P19838 7-356).
Chain of GST-Hu-p50 (P19838 7-356): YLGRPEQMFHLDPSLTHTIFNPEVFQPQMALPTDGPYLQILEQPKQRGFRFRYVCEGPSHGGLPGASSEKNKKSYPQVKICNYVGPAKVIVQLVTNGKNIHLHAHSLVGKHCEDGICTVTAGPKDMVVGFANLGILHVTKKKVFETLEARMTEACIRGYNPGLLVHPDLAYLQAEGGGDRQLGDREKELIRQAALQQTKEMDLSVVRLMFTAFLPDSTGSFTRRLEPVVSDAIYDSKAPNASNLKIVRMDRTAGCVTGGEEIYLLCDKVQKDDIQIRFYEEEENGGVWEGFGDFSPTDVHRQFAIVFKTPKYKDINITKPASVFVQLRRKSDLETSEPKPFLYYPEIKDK

With “CCGATTAACATCAGGGAAAATACTGATGTTAATCGGGTCTTGATTCGCTTGACGCTGCTG”, the binding signal in the assay with GST-Ap-NF-kB RHD is 3.76 z-score; in assay [1], 6.09 z-score; in assay [2], 6.82 z-score; with GST-Co-NF-kB it was 4.49 z-score; with GST-Dm-Relish, 4.93 z-score; with GST-Aq-NF-kB, 5.71 z-score. Besides, the binding signal with GST-Hu-p50 worked out at 4.76 z-score.
As for “CCGATTAACATCAAGCAATCCCCTGATGTTAATCGGGTCTTGATTCGCTTGACGCTGCTG”, the binding signal with GST-Ap-NF-kB RHD amounted to 6.44 z-score; in assay [1], 6.39 z-score; in assay [2], 6.94 z-score; in the assay with GST-Co-NF-kB, 2.5 z-score; with GST-Dm-Relish, 5.11 z-score; with GST-Aq-NF-kB it was 4.53 z-score. For the same sequence, the binding signal with GST-Hu-p50 stood at 5.37 z-score.
On to “CCGATTAACATCAGGGGGGATTATGATGTTAATCGGGTCTTGATTCGCTTGACGCTGCTG”, for which the binding signal is 8.28 z-score in the assay with GST-Ap-NF-kB RHD; 6.89 z-score in assay [1]; 7.27 z-score in assay [2]; 7.08 z-score with GST-Co-NF-kB; 6.91 z-score with GST-Dm-Relish; 6.21 z-score in the assay with GST-Aq-NF-kB. Moreover, in the assay with GST-Hu-p50, the binding signal was determined as 6.82 z-score.
For “CCGATTAACATCAGGGGAATAACTGATGTTAATCGGGTCTTGATTCGCTTGACGCTGCTG”, the binding signal with GST-Ap-NF-kB RHD turned out to be 6.5 z-score; in assay [1], 8.18 z-score; in assay [2], 7.95 z-score; with GST-Co-NF-kB, 7.09 z-score; with GST-Dm-Relish it was 9.39 z-score; with GST-Aq-NF-kB, 6.98 z-score. In the assay with GST-Hu-p50, this sequence yielded a binding signal of 5.61 z-score.
Take “CCGATTAACATCAAAATTGCCCCTGATGTTAATCGGGTCTTGATTCGCTTGACGCTGCTG”: the binding signal with GST-Ap-NF-kB RHD is 3.3 z-score; in assay [1], 4.73 z-score; in assay [2] it was 5.76 z-score; in the assay with GST-Co-NF-kB it was 3.12 z-score; with GST-Dm-Relish, 2.43 z-score; in the assay with GST-Aq-NF-kB, 4.55 z-score. This sequence also returned a binding signal in the assay with GST-Hu-p50 of 5.1 z-score.
For “CCGATTAACATCACGGGGCCCCCTGATGTTAATCGGGTCTTGATTCGCTTGACGCTGCTG”, the binding signal with GST-Ap-NF-kB RHD came to 5.45 z-score; in assay [1] it was 3.6 z-score; in assay [2] it was 2.68 z-score; with GST-Co-NF-kB it was 1.49 z-score; in the assay with GST-Dm-Relish it was 3.89 z-score; with GST-Aq-NF-kB, 4.31 z-score. Further, the binding signal in the assay with GST-Hu-p50 is 3.47 z-score.
With “CCGATTAACATCAATAACCCCCATGATGTTAATCGGGTCTTGATTCGCTTGACGCTGCTG”, the binding signal worked out at 5.5 z-score with GST-Ap-NF-kB RHD; 4.47 z-score in assay [1]; 4.38 z-score in assay [2]; 2.27 z-score with GST-Co-NF-kB; 5.69 z-score with GST-Dm-Relish; 4.84 z-score with GST-Aq-NF-kB. This sequence gave a binding signal with GST-Hu-p50 of 5.31 z-score.
Regarding “CCGATTAACATCAATTTCCCCCGTGATGTTAATCGGGTCTTGATTCGCTTGACGCTGCTG”, the binding signal was found to be 7.85 z-score in the assay with GST-Ap-NF-kB RHD; 6.59 z-score in assay [1]; 8.85 z-score in assay [2]; 12.3 z-score with GST-Co-NF-kB; 5.65 z-score with GST-Dm-Relish; 6.15 z-score with GST-Aq-NF-kB. For the same sequence, the binding signal in the assay with GST-Hu-p50 was 6.52 z-score.
As for “CCGATTAACATCACCCCTTCCCCTGATGTTAATCGGGTCTTGATTCGCTTGACGCTGCTG”, the binding signal with GST-Ap-NF-kB RHD was determined as 4.7 z-score; in assay [1], 3.88 z-score; in assay [2], 4.86 z-score; with GST-Co-NF-kB it was 5.6 z-score; in the assay with GST-Dm-Relish it was 2.5 z-score; in the assay with GST-Aq-NF-kB, 3.85 z-score. The binding signal with GST-Hu-p50 was determined as 3.3 z-score.
With “CCGATTAACATCAGGGGGGACCCTGATGTTAATCGGGTCTTGATTCGCTTGACGCTGCTG”, the binding signal amounted to 6.34 z-score with GST-Ap-NF-kB RHD; 4.19 z-score in assay [1]; 3.73 z-score in assay [2]; 4.11 z-score with GST-Co-NF-kB; 6.14 z-score with GST-Dm-Relish; 5.92 z-score in the assay with GST-Aq-NF-kB. In the assay with GST-Hu-p50, this sequence had a binding signal of 4.27 z-score.
For “CCGATTAACATCAAGGGAGTCCCTGATGTTAATCGGGTCTTGATTCGCTTGACGCTGCTG”, the binding signal in the assay with GST-Ap-NF-kB RHD amounted to 5.78 z-score; in assay [1] it was 4.59 z-score; in assay [2] it was 4.3 z-score; with GST-Co-NF-kB it was 1.18 z-score; with GST-Dm-Relish, 8.56 z-score; with GST-Aq-NF-kB it was 4.92 z-score. The sequence further showed a binding signal with GST-Hu-p50 of 3.72 z-score.
“CCGATTAACATCAAAGAACCCCCTGATGTTAATCGGGTCTTGATTCGCTTGACGCTGCTG”: the binding signal stood at 8 z-score with GST-Ap-NF-kB RHD; 6.95 z-score in assay [1]; 7.44 z-score in assay [2]; 3.51 z-score with GST-Co-NF-kB; 8.69 z-score with GST-Dm-Relish; 6.42 z-score with GST-Aq-NF-kB. The sequence also gave a binding signal with GST-Hu-p50 of 6.47 z-score.
